PubChem BioAssay AID720582 (The Scripps Research Institute Molecular Screening Center, 2013)
Screen size: about 370,000 compounds; about 2,300 (0.62%) were called active. The entries come from a sample that favours actives as a whole. Values without a mark were called inactive.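 How the source made its calls: active means inhibition above a per-campaign cutoff equal to the mean of compounds falling between control-based bounds plus 3 SD (cut at about 20% in these data); inactive means the rest.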

The compounds below were run against Disintegrin and metalloproteinase domain-containing protein 10 (Homo sapiens) (UniProt O14672) (assay: human ADAM10 inhibitors, primary screen, biochemical, QFRET, HTS (AID 720582;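 further: 0% = DMSO wells while the 100% control is not disclosed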)). Conditions: recombinant ADAM10, EDANS/DABCYL FRET peptide cleavage, 3 h; at 7 µM; hits give high values.
Disintegrin and metalloproteinase domain-containing protein 10 (Homo sapiens), sequence (O14672 214-748 limits assumed): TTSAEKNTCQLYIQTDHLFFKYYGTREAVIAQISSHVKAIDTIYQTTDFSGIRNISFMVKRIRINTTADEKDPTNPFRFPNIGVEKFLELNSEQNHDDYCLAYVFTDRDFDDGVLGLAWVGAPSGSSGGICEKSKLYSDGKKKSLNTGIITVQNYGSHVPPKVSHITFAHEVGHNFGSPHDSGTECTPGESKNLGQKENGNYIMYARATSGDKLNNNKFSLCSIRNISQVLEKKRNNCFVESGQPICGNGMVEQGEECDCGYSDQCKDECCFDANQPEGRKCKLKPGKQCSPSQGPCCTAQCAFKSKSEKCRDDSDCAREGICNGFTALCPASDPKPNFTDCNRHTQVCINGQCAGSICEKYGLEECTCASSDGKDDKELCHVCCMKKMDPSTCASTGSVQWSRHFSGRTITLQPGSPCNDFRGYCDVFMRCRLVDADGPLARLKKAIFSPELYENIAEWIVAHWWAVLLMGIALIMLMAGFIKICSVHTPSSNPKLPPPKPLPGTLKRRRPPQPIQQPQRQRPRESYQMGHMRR

**Q.** With `O=C(O)c1cc(S(=O)(=O)N(Cc2ccccc2)c2ccccc2)ccc1Cl` as the compound, how does the inhibition read?
**A.** 2.05%

**Q.** `Cc1cc(C)cc(OCC(=O)O/N=C(\N)Cc2ccc([N+](=O)[O-])cc2)c1` was tested. Which inhibition did it give?
**A.** 6.24%

**Q.** `CCC(CO)Nc1cccc2c1S(=O)(=O)N(Cc1cn(Cc3ccccc3C(F)(F)F)nn1)Cc1ccccc1O2` (stereo not drawn) was tested. Which inhibition did it give?
**A.** -15.3%

**Q.** How did the inhibition turn out when `NS(=O)(=O)c1ccc(NC(=S)NC(=O)c2cccnc2)cc1` was run?
**A.** -8.74%

**Q.** `C=CCC[C@@H](Cc1ccc(F)cc1)C(=O)OC[C@H](Cc1c[nH]c2ccccc12)NC(=O)[C@@H](CC=C)CC(=O)N(CCO)Cc1ccccc1` was tested. Which inhibition did it give?
**A.** 41.8% (active)

**Q.** With `COc1cccc(NC(=O)C/C(C)=N/NC(=O)C2CCCCC2)c1` as the compound, how does the inhibition read?
**A.** 15.3%

**Q.** `Cc1cccc(C2c3[nH]c4ccccc4c3CCN2C(=O)c2cc(-c3cccn3C)n[nH]2)n1` (stereo not drawn) was tested. Which inhibition did it give?
**A.** 20.4% (active)

**Q.** `COc1ccc(C2CC(c3ccccc3)=NN2C(=O)c2ccc(Cl)c([N+](=O)[O-])c2)cc1` (stereo not drawn) was tested. Which inhibition did it give?
**A.** -1.55%

**Q.** How did the inhibition turn out when `Cc1ccc(S(=O)(=O)N2CCN(C(=O)COC(=O)c3c(C)cc(C)cc3C)CC2)c(C)c1` was run?
**A.** 23.9% (active)

**Q.** `O=C(CCCCCN1C(=O)C2C3C=CC(C3)C2C1=O)Nc1ccccc1` (stereo not drawn) was tested. Which inhibition did it give?
**A.** 1.21%

**Q.** How did the inhibition turn out when `CC(C)CNc1cccc2c1S(=O)(=O)N(Cc1cn(Cc3ccccc3C(F)(F)F)nn1)Cc1ccccc1O2` was run?
**A.** -26.5%

**Q.** Which inhibition does the source give for `CC1(C(=O)NCc2ccc3c(c2)OCO3)CCN1C(=O)Cc1cccc2ccccc12` (stereo not drawn) here?
**A.** -4.08%

**Q.** Which inhibition does the source give for `COc1cc(C2CC(=O)N3CN(Cc4ccccc4)CSC3=C2C#N)ccc1OCc1ccccc1` (stereo not drawn) here?
**A.** 27.5% (active)

**Q.** How did the inhibition turn out when `COc1ccc(C2Nc3ccccc3C(=O)N2Cc2cccs2)cc1COc1c(C)cccc1C` (stereo not drawn) was run?
**A.** -298%

**Q.** For `COc1ccccc1OCCOc1ccc(/C=C2\C(=N)N3N=C(C)SC3=NC2=O)cc1`, which inhibition is on record?
**A.** -72.1%

**Q.** For `COc1cccc(C2=CC(=O)C[C@H](c3ccc(OC)c(OC)c3)C2)c1`, which inhibition is on record?
**A.** 1.42%

**Q.** `CC(C)c1ccc(S(=O)(=O)N2CCN(C(C)C(=O)NC3CCCC3)CC2)cc1` (stereo not drawn) was tested. Which inhibition did it give?
**A.** -11.6%

**Q.** How did the inhibition turn out when `C=CCN(C)CC#Cc1ccccc1` was run?
**A.** -2.28%

**Q.** With `O=C(Nc1cccc(S(=O)(=O)Nc2ccc(Cl)cc2)c1)c1ccc2c(c1)OCCO2` as the compound, how does the inhibition read?
**A.** 20.5% (active)

**Q.** `CN(C)CC(=O)N[C@@H]1C[C@@H]2O[C@H](CO)CC[C@@H]2O[C@@H]1CCc1ccc(C#Cc2ccccc2)cc1` was tested. Which inhibition did it give?
**A.** 7.99%

**Q.** Which inhibition does the source give for `C[C@@H]1ON(C)[C@H]2C[C@H]3c4[nH]c5cccc(-c6ccc7c(c6)OCO7)c5c4CCN3C[C@@H]12` here?
**A.** -72.8%

**Q.** For `Cc1ccc(C)c(NC(=O)NNC(=O)c2ccc3ccccc3c2O)c1`, which inhibition is on record?
**A.** -78.3%

**Q.** `Cc1cc(C)cc(NC(=S)NCCc2c[nH]c3ccccc23)c1` was tested. Which inhibition did it give?
**A.** 28.5% (active)

**Q.** With `CC(c1c[nH]c2ccccc12)c1c(-c2ccccc2)n(C)c2ccccc12` (stereo not drawn) as the compound, how does the inhibition read?
**A.** -17.9%

**Q.** How did the inhibition turn out when `CC(CCN1CCC(C(O)(c2ccccc2)c2ccccc2)CC1)Oc1ccc(Cl)cc1` (stereo not drawn) was run?
**A.** 6%

**Q.** Which inhibition does the source give for `O=S(=O)(c1ccccc1)c1nc(-c2ccccc2F)oc1NCc1cccnc1` here?
**A.** 12.6%

**Q.** How did the inhibition turn out when `O=C(N1CCOCC1)N1CC[C@H]2[C@H](CCCN2Cc2ccc(F)cc2)C1` was run?
**A.** -0.66%

**Q.** With `CC(C)Oc1cc(F)ccc1-c1cc(C(=O)Nc2cccc(Cl)c2)[nH]n1` as the compound, how does the inhibition read?
**A.** 22.1% (active)

**Q.** How did the inhibition turn out when `COc1cccc(CC2(CO)CCCN(Cc3nc(-c4cccs4)oc3C)C2)c1` (stereo not drawn) was run?
**A.** 0.04%

**Q.** `CC(C)Oc1cc(F)ccc1-c1cc(C(=O)Nc2ccc(F)cc2)[nH]n1` was tested. Which inhibition did it give?
**A.** 5.58%

**Q.** Which inhibition does the source give for `N#Cc1ccccc1OC[C@@H](O)CN1CCC(C(O)(c2ccccc2)c2ccccc2)CC1` here?
**A.** -0.66%

**Q.** For `O=C1c2ccccc2C(=O)N1CCOc1ccc(F)cc1`, which inhibition is on record?
**A.** 0.68%

**Q.** `CC1(Cc2cccc(C#N)c2)C(=O)Nc2ccc(-c3cccc(C(F)(F)F)c3)cc21` (stereo not drawn) was tested. Which inhibition did it give?
**A.** 33.6% (active)

**Q.** `CCOc1ccc(Br)cc1S(=O)(=O)Nc1cccc(S(=O)(=O)N(CC)CC)c1` was tested. Which inhibition did it give?
**A.** 0.81%

**Q.** With `Cc1cc(O)ccc1-c1cc(C(=O)NCc2cc(C(F)(F)F)cc(C(F)(F)F)c2)[nH]n1` as the compound, how does the inhibition read?
**A.** 20.5% (active)

**Q.** Which inhibition does the source give for `COc1cc(/C=N/O)cc(Br)c1OS(=O)(=O)c1ccc(C)cc1` here?
**A.** 21.9% (active)

**Q.** For `N#Cc1nc(COc2ccc(Cl)cc2)oc1N1CCCC1`, which inhibition is on record?
**A.** 1.11%

**Q.** `Nn1c(SCC(=O)Nc2cccc3ccccc23)nnc1-c1cc(-c2ccc(F)cc2)n[nH]1` was tested. Which inhibition did it give?
**A.** -0.59%

**Q.** `Cc1ccc(S(=O)(=O)N(C)CC(=O)NCCc2c[nH]c3ccccc23)cc1` was tested. Which inhibition did it give?
**A.** -6.6%

**Q.** With `Cc1cc(C)cc(NS(=O)(=O)c2ccc(Oc3ncc(C(F)(F)F)cc3Cl)cc2)c1` as the compound, how does the inhibition read?
**A.** 24% (active)

**Q.** Which inhibition does the source give for `CC(C)(C)OC(=O)NCCCCCNC(=O)c1[nH]cnc1C(=O)Nc1nccs1` here?
**A.** -0.11%

**Q.** How did the inhibition turn out when `CCn1c(CNc2ccc(OC)cc2)nnc1SCC(=O)c1ccc(OC)cc1` was run?
**A.** -4.28%

**Q.** How did the inhibition turn out when `COC(=O)[C@]12C[C@H](CC(=O)NCc3ccccc3)C(=O)N(Cc3ccccc3)C1=C[C@H](COCc1ccccc1)O[C@@H]2C` was run?
**A.** 6.96%

**Q.** With `O=C1C(=O)N(Cc2ccc(-c3ccsc3)cc2)c2ccc(OC(F)(F)F)cc21` as the compound, how does the inhibition read?
**A.** 3.17%

**Q.** How did the inhibition turn out when `Cc1ccccc1CS(=O)(=O)Cc1ccc(C(=O)Nc2ccc(Cl)cc2)o1` was run?
**A.** -29%

**Q.** How did the inhibition turn out when `COc1ccc(C(CCN(Cc2ccc(OC)c(OC)c2)C(=O)CCl)c2ccccc2)cc1` (stereo not drawn) was run?
**A.** 28% (active)

**Q.** Which inhibition does the source give for `COc1ccc(CN2C(=O)N3Cc4cc(OC)ccc4C3CS2(=O)=O)cc1` (stereo not drawn) here?
**A.** 2.06%

**Q.** `COc1ccc(C(=O)OCCN(C)C2CN(Cc3cn(Cc4cccc(C)c4)nn3)S(=O)(=O)C2)cc1OC` (stereo not drawn) was tested. Which inhibition did it give?
**A.** 2.95%

**Q.** With `O=C(CCCCCN1C(=O)C2C3C=CC(C3)C2C1=O)Nc1ccccn1` (stereo not drawn) as the compound, how does the inhibition read?
**A.** 2.11%

**Q.** Which inhibition does the source give for `COC(=O)[C@]12C[C@H](CC(=O)NCCc3ccccc3OC)C(=O)N(Cc3ccco3)C1=C[C@H](C(C)C)O[C@@H]2C1CC1` here?
**A.** -2.42%

**Q.** `C=CCN(Cc1ccc2c(c1)OCO2)C(C#CC1CC1)C(C)(C)C` (stereo not drawn) was tested. Which inhibition did it give?
**A.** -9.94%

**Q.** How did the inhibition turn out when `O=C(CN1CCCc2ccccc21)NCc1ccc(F)cc1` was run?
**A.** 1.16%

**Q.** `CCOc1ccccc1-c1cc(C(=O)N/N=C(\C)c2cccnc2)c2ccccc2n1` was tested. Which inhibition did it give?
**A.** 0.58%
